Screening results (PubChem BioAssay)
CYP2C19 inhib – blocks human cytochrome P450 2C19; hit rate 21% among 96,000; AID 778; inhibition, % at 5 µM; P33261; CYP2C19 Supersomes, luciferin-H EGE luminescence, 30 min;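 active means CYP2C19 inhibition above a set limit at 5 µM in the primary screen, cut at about 50% in these data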;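 further: plate controls were negative control wells for no effect and 2.5 mM tranylcypromine positive control for full effect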
Target sequence (P33261 whole entry, looked up): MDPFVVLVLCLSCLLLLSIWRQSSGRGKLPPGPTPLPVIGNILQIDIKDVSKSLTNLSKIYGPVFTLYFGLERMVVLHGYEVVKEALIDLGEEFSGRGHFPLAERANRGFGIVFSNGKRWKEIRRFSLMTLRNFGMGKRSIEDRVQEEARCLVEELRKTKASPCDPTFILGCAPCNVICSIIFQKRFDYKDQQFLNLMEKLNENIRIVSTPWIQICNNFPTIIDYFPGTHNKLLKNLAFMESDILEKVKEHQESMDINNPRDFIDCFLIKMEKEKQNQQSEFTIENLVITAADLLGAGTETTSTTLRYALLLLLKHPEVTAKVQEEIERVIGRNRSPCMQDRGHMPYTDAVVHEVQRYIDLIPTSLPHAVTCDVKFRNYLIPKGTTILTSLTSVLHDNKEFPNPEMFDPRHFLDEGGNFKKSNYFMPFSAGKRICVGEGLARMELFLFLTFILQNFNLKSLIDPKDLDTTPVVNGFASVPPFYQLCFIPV
CYP2C9 inh – human CYP2C9 inhibition. CYP2C9 Supersomes, luciferin-H conversion, luminescence. inhibition, % at 5 µM. hit rate 20% among 96,000;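 active means blocking of liver enzyme CYP2C9 beyond about 50% at 5 µM, limit read from the data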
PLK1 inh – PLK1 (human) kinase inhibition | AID 619 | hit rate 0.53% among 97,000 | P53350 | inhibition, % at 10 µM | recombinant PLK1 kinase, TR-FRET peptide phosphorylation;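 active means inhibition of 50% or more in the single-concentration screen; inactive means inhibition below 50%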;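 further: 0% = DMSO max control and 100% = H-89 dihydrochloride min control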
Plk1 PBD FP – inhibitors of human Plk1 polo box domain binding; Plk1 PBD phosphopeptide binding, fluorescence polarization; inhibition, %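 (tested at about 20 µM)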; P53350; hit rate 0.13% among 97,000; in the data active means inhibition above about 34%, passing the limit was not always enough
CYP2C9 activ – activators of human CYP2C9 | recombinant CYP2C9, luciferin-H conversion, luminescence; stronger effect = higher value; factor 1 = untreated enzyme, 0 = blocked | P11712 | activation factor at 5 µM | hit rate 1.4% among 96,000;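 active means activation factor of 2 or more for CYP2C9 at a 5 µM dose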;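 further: 0 = sulfaphenazole-blocked wells and 1 = vehicle-only wells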
CYP2C19 activ – increases human CYP2C19 enzyme activity | recombinant CYP2C19, luciferin-H EGE luminescence; stronger effect = higher value; 0 = fully inhibited enzyme, 1 = untreated enzyme | activation factor at 5 µM | 96,000 tested, under 10 active | AID 1025;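 active means activation factor of at least 2 at 5 µM in the primary screen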;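 further: 0 = wells with 2.5 mM tranylcypromine and 1 = vehicle-only wells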
* marks the source's active call; other numbers are inactive results; nt = no result given. Hits are enriched below; roughly 28% of the tested compounds scored in any of these assays.

SMILES	CYP2C19 inhib	CYP2C9 inh	PLK1 inh	Plk1 PBD FP	CYP2C9 activ	CYP2C19 activ
O=C(N/N=C\c1ccc(-c2ccccc2[N+](=O)[O-])o1)C1COc2cc3ccccc3cc2O1 (configuration not stated)	41	53*	-9	-14	0.5	0.6
COc1ccc(/C=N/NS(=O)(=O)c2ccc(C)cc2)cc1OC(=O)c1ccc(C)cc1	4	88*	-18	-13	0.1	1
CCOC(=O)c1c(C)sc(Sc2ccc(Cl)cc2[N+](=O)[O-])c1OC	81*	21	-2	-3	0.8	0.2
CCN(CC)c1ccc(-c2c(C#N)c(N)nc(OC)c2C#N)cc1	3	54*	-18	-31	0.5	1
Cc1cc(NC(=O)c2cccc(F)c2)ncc1NC(=O)c1ccco1	96*	63*	-8	7	0.4	0
CC1(C)N(OCc2ccccc2)C(=O)C(=O)N(OCc2ccccc2)C1(C)C	1	1	-9	3	1	1
CC(C)NC(=O)C(Cc1ccccc1)N1C(=O)c2ccccc2C1=O (configuration not stated)	nt	nt	-12	7	nt	nt
COc1ccc(OC)c(-n2c(SCC(C)=O)nnc2-c2cccc(S(=O)(=O)N(C)C)c2)c1	14	17	-4	0	0.8	0.9
CCCn1nc(C(=O)NCCc2ccc(S(N)(=O)=O)cc2)c2ccccc2c1=O	-14	36	0	2	0.6	1.1
N#CC1=C(N)OC2=C(CC/C2=C\c2ccccc2)C1c1ccccc1 (configuration not stated)	26	70*	-9	-86	0.3	0.7
CC(=O)Nc1ccccc1Sc1ccccc1	79*	20	-10	0	0.8	0.2
COc1ccc(S(=O)(=O)N(Cc2cc3cc(C)ccc3[nH]c2=O)CC2CCCO2)cc1 (configuration not stated)	25	60*	-4	12	0.4	0.7
COc1cccc(C2CC(=O)Nc3cc4c(cc32)OCCO4)c1OC(C)C (configuration not stated)	49	63*	nt	nt	0.4	0.5
Cc1cc(C)nc(N2CCC(C(=O)Nc3cccc(C(F)(F)F)c3)CC2)n1	32	-34	-12	13	1.3	0.7
O=C1CSC(c2cn(-c3ccccc3)nc2-c2cccs2)N1CC1CCCO1 (configuration not stated)	73*	80*	-6	6	0.2	0.3
CN1CCN(C(=O)c2ccccc2NC(=O)Cc2ccccc2)CC1	5	3	6	-30	1	0.9
CSc1nnc(-c2cccs2)n1-c1ccccc1	43	34	-4	20	0.7	0.6
CC1CCN(C(=O)c2cc3ccccc3o2)CC1	86*	22	-9	-3	0.8	0.1
COc1ccccc1OCc1ccc(C(=O)NCC2CCCO2)o1 (configuration not stated)	28	20	7	19	0.8	0.7
CN(C)c1nc(Nc2ccc(Cl)cc2)nc(OCC#N)n1	-7	4	-5	-32	1	1.1
N#Cc1ccc(CSc2nnc(NC(=O)CN3C(=O)C4CC=CCC4C3=O)s2)cc1 (configuration not stated)	13	20	-10	-4	0.8	0.9
Cc1ccc2c(c1)nnn2C1CCN(CC(=O)c2ccc(Cl)cc2)CC1	14	0	-22	-5	1	0.9
COc1ccc(N2C(=O)c3ccc(NC(C)=O)cc3C2=O)cc1	12	55*	-2	11	0.4	0.9
N#CCC(CNc1ncc(C(F)(F)F)cc1Cl)OC(=O)c1cccc([N+](=O)[O-])c1 (configuration not stated)	96*	68*	-6	32	0.3	0
CC(C)(C)NC(=O)CC(c1ccccc1)c1ccccc1O (configuration not stated)	90*	96*	-15	-3	0	0.1
SMILES	CYP2C19 inhib	CYP2C9 inh	PLK1 inh	Plk1 PBD FP	CYP2C9 activ	CYP2C19 activ
COC(=O)c1ccc(COc2ccc(-c3nn[nH]n3)cc2)cc1	30	39	-11	2	0.6	0.7
COc1cc2c(cc1OC)CN(C(=O)C(C)(C)C)CC2	40	2	-1	26	1	0.6
CC(=O)NC(Cc1ccc(F)cc1)C(=O)N1CCN(C(=O)NCc2ccccc2)CC1 (configuration not stated)	nt	nt	-18	-7	nt	nt
Cc1ccc(SCc2cc(=O)n3[nH]c(C)nc3n2)cc1	-21	56*	-11	17	0.4	1.2
O=C(O)CC(Cc1ccccc1)c1ccc2c(c1)OCO2 (configuration not stated)	18	11	-10	3	0.9	0.8
COc1ccc(N(CC(=O)O)S(=O)(=O)c2ccc(OC)c(OC)c2)cc1	22	29	-9	1	0.7	0.8
O=C(CN1CCCCC1)Nc1ccc(S(=O)(=O)N2CCCCCC2)cc1	-2	13	-5	-10	0.9	1
CSCc1cc(N(C)C)nc(SCc2ccc(Cl)c(Cl)c2)n1	72*	71*	-13	12	0.3	0.3
CCOC(=O)CSc1nc(C(C)(C)C)cc(C(F)(F)F)c1C#N	-12	49	2	4	0.5	1.1
CCc1ccc2[nH]c(=O)c(CN(Cc3ccccc3)C(=O)Nc3ccccc3OC)cc2c1	86*	90*	-14	7	0.1	0.1
Cc1ccc(S(=O)(=O)Cc2nc3ccccc3c(=O)[nH]2)cc1	85*	24	-5	3	0.8	0.2
O=C(CCCn1c(=S)[nH]c2ccccc2c1=O)NC1CCCC1	30	-17	-7	8	1.2	0.7
COc1ccc(-c2cc(C(F)(F)F)n3ncc(C(=O)NCc4ccco4)c3n2)cc1	51*	54*	-10	5	0.5	0.5
Cc1ccc(S(=O)(=O)c2c(C)nn(C(C)(C)C)c2OC(=O)c2ccc(Br)o2)cc1	70*	95*	-2	11	0	0.3
CC1CCOC2(O1)C(=O)N(CN1CCN(c3ccccc3F)CC1)c1ccccc12 (configuration not stated)	0	-16	-7	-4	1.2	1
C/C=C(\CS(=O)(=O)c1ccccc1)S(=O)(=O)c1ccccc1	87*	30	-10	-10	0.7	0.1
CCN(CC)S(=O)(=O)c1ccc(S(=O)(=O)Nc2cc3c(cc2C(C)=O)OCO3)cc1	52*	97*	-8	16	0	0.5
NC(=O)C1CCN(C(=O)CSc2nc3ccccc3s2)CC1	8	23	-15	9	0.8	0.9
NC(=O)CSc1oc(-c2ccc(F)cc2)nc1S(=O)(=O)c1ccccc1	85*	38	nt	nt	0.6	0.1
CCCCNC(=O)N1CCOCCOCCN(C(=O)NCCCC)CCOCCOCC1	-7	-14	-17	-4	1.1	1.1
CCC(CO)NCc1ccc2c(c1)n(C)c(=O)n2C (configuration not stated)	-11	-11	nt	nt	1.1	1.1
Nc1c(C(O)(C(F)(F)F)C(F)(F)F)ccc2ccccc12	nt	nt	-4	7	nt	nt
CCCCNC1=C(Br)C(=O)CC(C)(C)C1	82*	2	-7	3	1	0.2
CC(=O)c1c(C)[nH]c(C(=O)NCc2ccccc2)c1C	25	31	-6	-1	0.7	0.8
O=C(CSc1nnc(CNc2ccc(Cl)cc2)o1)Nc1nc2c(s1)CCCC2	-18	-3	nt	nt	1	1.2
CCCCOC(=O)C1Cc2ccccc2C(=O)O1 (configuration not stated)	85*	24	-9	-6	0.8	0.2
